Test results as given in the supplement of paper PMC10849652.
Of roughly 7,900 targets only a part is listed; those with a hit were picked by preference. About 0.6% of all pairs of compound and target were hits.

Key:
Assay in all cases: log2 fold change, soluble protein after heating vs DMSO (PISA); higher = thermal stabilisation; K562 cells, 10 uM, 30 min; active = over 0.2 and 3.5 SD of the protein, either way, in both replicates (recomputed)
[1] = compound: COC1=CC=C(C=C1)CN2C=CC3=C2C=C(C=C3)C(=O)NO
Summary of the method: (§1)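 K562 cells (2×10^6 cells/mL) were treated with 10 μM compound for 30 min, and aliquots were heated for 3 min over 48°C-58°C. Pooled aliquots were extracted in PBS with 0.5% NP-40 at 4°C, and the supernatant after 21,000xg for 90 min was measured by TMTpro 16plex LC-MS/MS with channel sums equalised. Reported thermal stability, relative to control samples and from duplicates, is a log2 fold change.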

filanesib = compound: CON(C)C(=O)N1N=C(c2cc(F)ccc2F)S[C@@]1(CCCN)c1ccccc1 [filanesib]
Summary of the method: as §1

zotarolimus = compound: CO[C@H]1C[C@@H]2CC[C@@H](C)[C@@](O)(O2)C(=O)C(=O)N2CCCC[C@H]2C(=O)O[C@H]([C@H](C)C[C@@H]2CC[C@H](n3cnnn3)[C@H](OC)C2)CC(=O)[C@H](C)/C=C(\C)[C@@H](O)[C@@H](OC)C(=O)[C@H](C)C[C@H](C)/C=C/C=C/C=C/1C [zotarolimus]
Summary of the method: as §1

idasanutlin = compound: COc1cc(C(=O)O)ccc1NC(=O)[C@@H]1N[C@@H](CC(C)(C)C)[C@](C#N)(c2ccc(Cl)cc2F)[C@H]1c1cccc(Cl)c1F [idasanutlin]
Summary of the method: as §1

alisertib = compound: COc1cc(Nc2ncc3c(n2)-c2ccc(Cl)cc2C(c2c(F)cccc2OC)=NC3)ccc1C(=O)O [alisertib]
Summary of the method: as §1

[2] = compound: COc1cc2nc(-c3cc(F)ccc3O)nc(N[C@@H]3CNC[C@H]3C(C)(C)O)c2cc1OC
Summary of the method: as §1

gefitinib = compound: COc1cc2ncnc(Nc3ccc(F)c(Cl)c3)c2cc1OCCCN1CCOCC1 [gefitinib]
Summary of the method: as §1

[3] = compound: COc1cccc2cc(-c3nc([C@H]4CC[C@H](C(=O)O)CC4)n4ncnc(N)c34)[nH]c12
Summary of the method: as §1

lapatinib = compound: CS(=O)(=O)CCNCc1ccc(-c2ccc3ncnc(Nc4ccc(OCc5cccc(F)c5)c(Cl)c4)c3c2)o1 [lapatinib]
Summary of the method: as §1

pictilisib = compound: CS(=O)(=O)N1CCN(Cc2cc3nc(-c4cccc5[nH]ncc45)nc(N4CCOCC4)c3s2)CC1 [pictilisib]
Summary of the method: as §1

Measured: log2 fold change

CDK13 (UniProt Q14004)
Sequence of UniProt Q14004 (Q14004 whole entry, looked up): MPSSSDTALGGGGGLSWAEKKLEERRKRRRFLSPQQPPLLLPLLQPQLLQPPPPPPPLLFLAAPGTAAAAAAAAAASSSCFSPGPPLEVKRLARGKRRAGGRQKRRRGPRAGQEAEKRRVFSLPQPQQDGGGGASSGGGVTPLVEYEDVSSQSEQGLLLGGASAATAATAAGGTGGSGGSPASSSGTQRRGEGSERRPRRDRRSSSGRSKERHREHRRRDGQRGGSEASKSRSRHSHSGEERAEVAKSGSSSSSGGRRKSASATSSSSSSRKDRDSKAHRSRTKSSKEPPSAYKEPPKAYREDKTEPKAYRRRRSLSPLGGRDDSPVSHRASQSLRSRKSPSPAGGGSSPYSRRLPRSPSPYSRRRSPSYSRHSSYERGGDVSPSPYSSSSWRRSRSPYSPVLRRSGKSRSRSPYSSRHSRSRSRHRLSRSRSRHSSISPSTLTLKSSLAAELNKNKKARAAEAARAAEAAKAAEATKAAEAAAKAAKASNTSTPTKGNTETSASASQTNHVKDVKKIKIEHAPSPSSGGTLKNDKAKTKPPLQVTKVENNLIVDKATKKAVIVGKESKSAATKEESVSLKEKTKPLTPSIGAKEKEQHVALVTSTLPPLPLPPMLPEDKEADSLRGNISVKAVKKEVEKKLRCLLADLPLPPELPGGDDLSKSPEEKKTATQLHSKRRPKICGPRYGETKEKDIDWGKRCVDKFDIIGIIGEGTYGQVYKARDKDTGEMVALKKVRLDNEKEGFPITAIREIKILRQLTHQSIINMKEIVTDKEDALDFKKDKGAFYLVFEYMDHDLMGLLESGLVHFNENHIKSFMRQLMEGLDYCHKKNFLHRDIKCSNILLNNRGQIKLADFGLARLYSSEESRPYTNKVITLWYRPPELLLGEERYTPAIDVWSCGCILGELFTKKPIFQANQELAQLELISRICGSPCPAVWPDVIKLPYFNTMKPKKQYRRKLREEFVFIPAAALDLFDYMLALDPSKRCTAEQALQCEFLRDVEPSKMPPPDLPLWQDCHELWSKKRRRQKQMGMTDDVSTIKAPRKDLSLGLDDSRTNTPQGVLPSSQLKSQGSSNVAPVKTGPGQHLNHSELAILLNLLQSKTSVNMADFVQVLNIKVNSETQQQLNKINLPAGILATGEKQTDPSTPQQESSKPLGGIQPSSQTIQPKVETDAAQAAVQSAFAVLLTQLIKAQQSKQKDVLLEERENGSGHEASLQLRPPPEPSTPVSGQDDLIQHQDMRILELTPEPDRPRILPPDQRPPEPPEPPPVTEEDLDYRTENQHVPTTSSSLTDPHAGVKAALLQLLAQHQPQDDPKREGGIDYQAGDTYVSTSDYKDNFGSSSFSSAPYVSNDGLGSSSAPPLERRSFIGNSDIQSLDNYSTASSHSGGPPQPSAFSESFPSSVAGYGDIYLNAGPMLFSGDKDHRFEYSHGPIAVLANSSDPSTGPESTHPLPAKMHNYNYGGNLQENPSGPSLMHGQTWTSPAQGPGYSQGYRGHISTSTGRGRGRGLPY
inactive: [1] -0.323 | filanesib 0.169 | zotarolimus 0.029 | idasanutlin 0.215 | alisertib -0.141 | [2] -0.197 | gefitinib 0.001 | [3] 0.037 | lapatinib 0.054 | pictilisib -0.048

CSNK2B (UniProt P67870)
Sequence of UniProt P67870 (P67870 whole entry, looked up): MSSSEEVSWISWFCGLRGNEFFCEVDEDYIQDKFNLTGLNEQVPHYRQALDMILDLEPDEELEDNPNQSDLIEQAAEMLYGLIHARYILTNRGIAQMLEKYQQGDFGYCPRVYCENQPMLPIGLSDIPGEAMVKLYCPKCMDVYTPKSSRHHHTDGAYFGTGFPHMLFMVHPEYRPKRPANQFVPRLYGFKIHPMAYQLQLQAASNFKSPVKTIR
inactive: [1] 0.113 | filanesib -0.006 | zotarolimus -0.002 | idasanutlin -0.026 | alisertib -0.013 | [2] -0.196 | gefitinib -0.013 | [3] 0.028 | lapatinib 0.04 | pictilisib 0.079

CAMK2G isoform 6 (UniProt Q13555)
Sequence of UniProt Q13555 (Q13555 whole entry, looked up): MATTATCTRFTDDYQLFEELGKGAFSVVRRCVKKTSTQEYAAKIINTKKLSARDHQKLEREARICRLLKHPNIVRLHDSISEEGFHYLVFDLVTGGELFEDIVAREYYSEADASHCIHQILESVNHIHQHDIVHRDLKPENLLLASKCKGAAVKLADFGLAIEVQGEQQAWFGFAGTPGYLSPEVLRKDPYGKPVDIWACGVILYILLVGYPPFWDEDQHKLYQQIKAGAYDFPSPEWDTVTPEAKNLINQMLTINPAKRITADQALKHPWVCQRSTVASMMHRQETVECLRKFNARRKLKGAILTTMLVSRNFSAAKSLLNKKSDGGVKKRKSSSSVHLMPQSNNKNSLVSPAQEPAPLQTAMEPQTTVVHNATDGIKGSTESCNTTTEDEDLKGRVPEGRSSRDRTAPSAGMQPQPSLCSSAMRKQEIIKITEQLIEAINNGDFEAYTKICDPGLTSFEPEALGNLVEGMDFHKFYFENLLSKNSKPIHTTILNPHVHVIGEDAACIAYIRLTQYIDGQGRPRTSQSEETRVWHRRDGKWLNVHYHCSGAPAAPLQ
inactive: [1] -0.018 | filanesib 0.269 | zotarolimus 0.039 | idasanutlin -0.101 | alisertib -0.173 | [2] -0.032 | gefitinib -0.006 | [3] -0.204 | lapatinib 0.12 | pictilisib 0.141

CASP3 (UniProt P42574)
Sequence of UniProt P42574 (P42574 whole entry, looked up): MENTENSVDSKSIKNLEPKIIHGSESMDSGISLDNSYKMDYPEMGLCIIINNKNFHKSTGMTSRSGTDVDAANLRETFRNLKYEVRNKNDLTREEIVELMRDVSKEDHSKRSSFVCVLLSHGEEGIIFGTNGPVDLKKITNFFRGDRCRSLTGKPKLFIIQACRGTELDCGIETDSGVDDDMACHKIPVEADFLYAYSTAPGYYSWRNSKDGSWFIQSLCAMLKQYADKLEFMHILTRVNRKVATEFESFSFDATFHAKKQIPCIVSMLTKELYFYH
inactive: [1] 0.004 | filanesib -0.002 | zotarolimus 0.029 | idasanutlin 0.072 | alisertib -0.103 | [2] 0.025 | gefitinib 0.002 | [3] -0.018 | lapatinib 0.017 | pictilisib 0.006

CTBS (UniProt Q01459)
Sequence of UniProt Q01459 (Q01459 whole entry, looked up): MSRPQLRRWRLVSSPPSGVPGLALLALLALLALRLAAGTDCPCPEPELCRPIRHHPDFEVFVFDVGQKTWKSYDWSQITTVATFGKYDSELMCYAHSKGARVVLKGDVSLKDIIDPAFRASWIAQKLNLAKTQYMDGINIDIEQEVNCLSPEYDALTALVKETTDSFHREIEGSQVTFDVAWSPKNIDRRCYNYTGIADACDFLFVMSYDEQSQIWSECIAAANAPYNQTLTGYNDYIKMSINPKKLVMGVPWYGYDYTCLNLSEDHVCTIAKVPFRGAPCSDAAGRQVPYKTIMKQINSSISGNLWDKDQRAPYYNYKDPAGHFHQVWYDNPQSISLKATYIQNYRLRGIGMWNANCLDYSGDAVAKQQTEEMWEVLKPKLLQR
inactive: [1] -0.006 | filanesib -0.038 | zotarolimus 0.002 | idasanutlin 0.018 | alisertib -0.032 | [2] 0.026 | gefitinib 0.01 | [3] 0.055 | lapatinib 0.004 | pictilisib -0.068

COMT (UniProt P21964)
Sequence of UniProt P21964 (P21964 whole entry, looked up): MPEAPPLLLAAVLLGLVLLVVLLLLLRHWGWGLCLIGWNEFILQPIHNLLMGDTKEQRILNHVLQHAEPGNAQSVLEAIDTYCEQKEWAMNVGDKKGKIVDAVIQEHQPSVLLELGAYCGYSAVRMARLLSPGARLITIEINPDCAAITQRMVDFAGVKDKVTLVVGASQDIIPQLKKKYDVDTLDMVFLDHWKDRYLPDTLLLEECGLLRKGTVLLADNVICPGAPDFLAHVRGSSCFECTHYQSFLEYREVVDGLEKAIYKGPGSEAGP
inactive: [1] -0.097 | filanesib -0.054 | zotarolimus 0.034 | idasanutlin -0.093 | alisertib 0.009 | [2] 0.15 | gefitinib 0.043 | [3] 0.004 | lapatinib -0.042 | pictilisib 0.136

CDK11B (UniProt P21127)
inactive: [1] -0.253 | filanesib -0.009 | zotarolimus -0.046 | idasanutlin -0.094 | alisertib 0.011 | [2] 0.151 | gefitinib 0.095 | [3] 0.097 | lapatinib -0.069 | pictilisib -0.057

CHCHD1 (UniProt Q96BP2)
inactive: [1] 0.037 | filanesib -0.017 | zotarolimus -0.001 | idasanutlin 0.082 | alisertib -0.077 | [2] -0.198 | gefitinib -0.042 | [3] 0.161 | lapatinib -0.055 | pictilisib -0.193

CRYM-AS1 (UniProt A6NIL9)
inactive: [1] 0.159 | filanesib 0.047 | zotarolimus 0.146 | idasanutlin -0.364 | alisertib 0.037 | gefitinib -0.16 | [3] -0.041 | pictilisib 0.109

CDK17 isoform 2 (UniProt Q00537)
Sequence of UniProt Q00537 (Q00537 whole entry, looked up): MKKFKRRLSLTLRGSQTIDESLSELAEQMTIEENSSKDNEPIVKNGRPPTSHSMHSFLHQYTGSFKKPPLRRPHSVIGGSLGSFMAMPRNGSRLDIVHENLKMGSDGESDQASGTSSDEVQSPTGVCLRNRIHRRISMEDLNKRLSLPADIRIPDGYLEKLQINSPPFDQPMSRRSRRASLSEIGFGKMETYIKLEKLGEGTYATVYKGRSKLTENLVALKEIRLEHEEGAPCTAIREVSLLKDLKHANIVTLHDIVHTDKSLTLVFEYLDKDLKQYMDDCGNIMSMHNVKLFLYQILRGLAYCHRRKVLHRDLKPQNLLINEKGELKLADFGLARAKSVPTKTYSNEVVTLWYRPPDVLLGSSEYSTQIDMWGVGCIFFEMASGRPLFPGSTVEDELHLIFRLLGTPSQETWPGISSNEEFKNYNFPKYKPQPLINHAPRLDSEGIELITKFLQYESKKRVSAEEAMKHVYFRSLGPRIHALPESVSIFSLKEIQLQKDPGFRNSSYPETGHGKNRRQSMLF
inactive: [1] -0.031 | filanesib -0.024 | zotarolimus -0.208 | idasanutlin 0.03 | alisertib 0.508 | [2] 0.051 | [3] 0.103 | lapatinib 0.049 | pictilisib 0.158

C1D (UniProt Q13901)
Sequence of UniProt Q13901 (Q13901 whole entry, looked up): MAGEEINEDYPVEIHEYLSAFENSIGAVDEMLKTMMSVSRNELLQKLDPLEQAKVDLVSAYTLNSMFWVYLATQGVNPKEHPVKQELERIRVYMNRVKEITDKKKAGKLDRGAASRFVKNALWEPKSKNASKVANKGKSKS
inactive: [1] -0.171 | filanesib -0.041 | idasanutlin 0.12 | alisertib -0.138 | [2] -0.101 | gefitinib 0.043 | [3] -0.027 | lapatinib 0.006 | pictilisib 0.012

COMMD1 (UniProt Q8N668)
Sequence of UniProt Q8N668 (Q8N668 whole entry, looked up): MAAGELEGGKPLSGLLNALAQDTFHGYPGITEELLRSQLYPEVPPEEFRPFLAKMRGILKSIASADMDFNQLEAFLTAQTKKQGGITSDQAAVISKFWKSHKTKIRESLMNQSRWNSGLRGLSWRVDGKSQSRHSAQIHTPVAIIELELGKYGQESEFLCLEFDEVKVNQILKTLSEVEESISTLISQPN
inactive: [1] 0.054 | filanesib 0.06 | alisertib -0.151 | [2] 0.029 | gefitinib -0.01 | [3] -0.04 | lapatinib -0.029 | pictilisib 0.006

C15orf41 (UniProt Q9Y2V0)
Sequence of UniProt Q9Y2V0 (Q9Y2V0 whole entry, looked up): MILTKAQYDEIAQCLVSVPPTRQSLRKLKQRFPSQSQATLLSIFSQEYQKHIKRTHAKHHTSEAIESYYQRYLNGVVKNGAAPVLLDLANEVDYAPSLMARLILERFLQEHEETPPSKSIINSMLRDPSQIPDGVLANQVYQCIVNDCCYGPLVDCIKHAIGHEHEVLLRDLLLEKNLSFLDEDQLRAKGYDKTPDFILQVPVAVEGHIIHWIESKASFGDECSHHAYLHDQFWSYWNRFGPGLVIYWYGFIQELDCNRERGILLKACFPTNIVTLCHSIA
inactive: [1] -0.057 | filanesib -0.021 | zotarolimus -0.096 | idasanutlin -0.023 | [2] 0.011 | lapatinib -0.018 | pictilisib 0.047

CLASP2 (UniProt O75122)
inactive: [1] 0.015 | zotarolimus 0.235 | idasanutlin 0.101 | alisertib -0.025 | [2] 0.125 | gefitinib 0.071 | [3] 0.072 | lapatinib 0.032

CASP9 (UniProt P55211)
Sequence of UniProt P55211 (P55211 whole entry, looked up): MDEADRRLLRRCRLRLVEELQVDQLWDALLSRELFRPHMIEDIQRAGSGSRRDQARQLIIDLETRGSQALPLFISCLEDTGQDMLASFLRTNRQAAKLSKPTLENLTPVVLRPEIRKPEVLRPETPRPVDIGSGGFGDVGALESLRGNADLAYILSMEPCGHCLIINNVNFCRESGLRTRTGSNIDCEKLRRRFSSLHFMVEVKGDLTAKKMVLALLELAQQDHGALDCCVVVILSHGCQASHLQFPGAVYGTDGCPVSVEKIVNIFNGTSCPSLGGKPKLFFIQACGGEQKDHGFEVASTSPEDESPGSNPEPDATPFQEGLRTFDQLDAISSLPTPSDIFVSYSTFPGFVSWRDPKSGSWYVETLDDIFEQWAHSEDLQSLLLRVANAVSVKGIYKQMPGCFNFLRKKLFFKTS
inactive: [1] 0.095 | filanesib 0.169 | zotarolimus -0.043 | idasanutlin -0.008 | [2] 0.02 | gefitinib 0.146 | lapatinib -0.034 | pictilisib -0.019

COX7C (UniProt P15954)
Sequence of UniProt P15954 (P15954 whole entry, looked up): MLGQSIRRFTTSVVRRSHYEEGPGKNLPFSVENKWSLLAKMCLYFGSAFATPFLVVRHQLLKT
inactive: [1] 0.12 | filanesib 0.009 | idasanutlin 0.114 | alisertib -0.016 | [2] -0.069 | gefitinib 0.059 | [3] -0.053 | lapatinib 0.008 | pictilisib -0.288
